Results filed as inconclusive are left out. Where a call stands in place of a potency, no number is given. The source made the active and inactive calls. Calls come from the whole dose curve; as a rule, active = well fitted activation curve with a large enough effect; inconclusive = small, poorly fitted or top-dose-only effect; inactive = flat fitted curve, though single readings scatter. Starred links: 1 amine or outer side, 2 acyl side, 3 side chain; linkers in the order of their positions; H or OH if unused. Positions of bridges follow the written chain, without caps; N, C: chain ends. Non-standard residues stand in square brackets, D forms with d. Residues, ends and D or L forms follow the SMILES beside them. ξ: configuration not given here. *: point of attachment. X3 = C[C@@H](Oc1ccc([C@H](N[*:1])C(=O)[*:2])cc1)[C@]1(/C=C\C(=O)[*:3])CO1; d(aIle) = CC[C@H](C)[C@@H](N)C(=O)O; X2 = CC(C)[C@@H](O)C(C)C(=O)*; ξNMeF = CNC(Cc1ccccc1)C(=O)O; ξT = CC(O)C(N)C(=O)O; ξS = NC(CO)C(=O)O
Assay: qHTS for Activators of p53 Stress Response Pathway screened against the NCATS CANVASS Library (AID 1347388)
Details: p53RE-bla HCT-116, beta-lactamase reporter, 16 h; series mostly up to 46.1 µM
Source text: Natural products and their derivatives continue to be wellsprings of nascent therapeutic potential. However, many laboratories have limited resources for biological evaluation, leaving their previously isolated or synthesized compounds largely or completely untested. To address this issue, the Canvass library of natural products was assembled (https://tripod.nih.gov/canvass), in collaboration with academic and industry researchers, for quantitative high-throughput screening (qHTS) across a diverse set of cell-based and biochemical assays. The pure (>85% purity by liquid chromatography/mass spectrometry [LC/MS]) Canvass library of 346 natural products were submitted by 45 academic laboratories and companies around the world. We collected pure natural products to circumvent deconvolution and structure elucidation due to time and resource limitations. The library was formatted into 1536-well plates and evaluated in 50 qHTS (in an 11-pnt concentration series) bioassays with broad scope of disease-relevant mechanisms. The resulting data set from 50 different assays was then systematically analyzed to identify overall trends and specific natural products with interesting biological activities. Reported herein are the results of each individual qHTS and their corresponding assay protocol. This assay measures compound activation of the p53 signaling pathway in cells using a beta-lactamase reporter gene. The p53RE-bla HCT-116 cell line (Invitrogen) contains a stably integrated beta-lactamase reporter gene under control of the p53 response elements. The activation of the report gene under culture conditions can be detected by fluorescence intensity. National Center for Advancing Translational Sciences (NCATS), Rockville, MD National Institute of Health (NIH), Bethesda, Maryland
p53-screen protocol: 1. In black-clear bottom 1536-well plate, 5 uL of p53RE-bla HCT-116 cell suspension was dispensed using a Multidrop Combi (Thermo Fisher Scientific) at a final concentration of 4000 cells / well. 2. The assay plates were incubated for 5 hours at 37C, 5% CO2. 3. […] of compounds (in DMSO; columns 5-48), vehicle control DMSO, and positive control were pin transferred into the assay plates using the Kalypsis pin tool (Wako USA) equipped with a 1536-well pin heads. This yields a final CANVASS compound concentration of 0.4 nM - […]. 4. The assay plates were incubated for 16 hours at 37C, 5% CO2. 5. After incubation, 1 uL of CCF4 dye was added per well using the BioRAPTR dispenser 6. The plates were incubated for 2 hours at room temperature. 7. The fluorescence readout was obtained using the EnVision microplate reader (PerkinElmer) equipped with a 405 nm excitation and 460 nm and 530 nm emission filters. The ratio of 460 nm / 530 nm readout was calculated and used for data analysis. 8. To access cellular viability and compound toxicity, 4 uL of CellTiter-Glo was added to the wells using the BioRAPTR dispenser. 9. The assay plates were further incubated for 30 minutes at room temperature. 10. Luminescence signal was obtained using the ViewLux plate reader (PerkinElmer) using the clear emission filter and 1x binning, 2 second exposure settings.
With C/C=C(\C)C(=O)O[C@@H]1[C@@H](O)[C@@H]2O[C@H]3[C@H](O[C@@H](CCCCC)CCCCCCC(=O)CCC(=O)OC[C@@H](O2)[C@H]1OC(=O)/C=C/c1ccccc1)O[C@H](C)[C@H](OC(C)=O)[C@@H]3O the Potency was “inactive”.
For COC1C(O)C(C)OC(OC2C(Oc3cccc4c(O)c5c(=O)oc6ccc(C)c7c(=O)oc(c34)c5c67)OC(C)C(O)C2O)C1O (configuration not stated), the Potency was 10.5 µM (active).
In the case of C[C@]12CCC3[C@@H](CC[C@@H]4C[C@@H](O)CC[C@]34CO)[C@@]1(O)CC[C@@H]2C1=CC(=O)OC1 (some centres not stated), the Potency was “inactive”.
With CO[C@H]1[C@H](O[C@H]2CC[C@]3(C=O)[C@H]4CC[C@]5(C)[C@@H](C6=CC(=O)OC6)CC[C@]5(O)[C@@H]4CC[C@]3(O)C2)O[C@H](C)[C@H](O)[C@@H]1OC the Potency was “inactive”.
In the case of C/C=C1/CN2CC[C@@]34c5ccccc5N(C)[C@@H]3[C@@H]2C[C@@H]1[C@H]4C(=O)OC, the Potency was “inactive”.
With C[N+](C)(C)CCc1c[nH]c2ccccc12 the Potency was “inactive”.
In the case of CO[C@H]([C@@H](C)[C@H]1O[C@]1(C)C[C@H](C)/C=C/C=C(\C)[C@H]1O[C@@H](CC(=O)O)CC[C@@H]1C)[C@@H](C)O, the Potency was 0.0148 µM (active).
With C/C(=C\[C@H](C)C(=O)C[C@H](O)CC1CC(=O)NC(=O)C1)[C@@H]1OC(=O)/C=C/CC/C=C/C=C/[C@@H]1C the Potency was “inactive”.
With CCCC[C@@H](C)/C=C1/CN2CCC[C@H]2[C@@](C)(O)[C@@H]1O the Potency was “inactive”.
For CO[C@@H](/C=C/CC/C=C/C(=O)O)[C@@H](O)[C@H](C)/C=C(\C)[C@H](O)[C@H](C)C(=O)CCCC1CC(=O)NC(=O)C1, the Potency was “inactive”.
In the case of CC[C@@H]1CN2CCC3(Nc4cccc(OC)c4C3=O)[C@@H]2C[C@@H]1/C(=C\OC)C(=O)OC (some centres not stated), the Potency was “inactive”.
In the case of CCCC[C@@H]1CC[C@H]2CCCC(CCCO)N12 (some centres not stated), the Potency was “inactive”.
With C=CC(C)(C)[C@@]12C[C@H]3C(=O)N/C(=C\c4cnc[nH]4)C(=O)N3[C@@H]1Nc1ccccc12 the Potency was “inactive”.
For CC[C@H](C)[C@H]1NC(=O)[C@@H](NC(=O)C(C)[C@H](O)C(C)C)[C@@H](C)OC(=O)C2COC(=O)CNC(=O)/C=C\[C@]3(CO3)[C@@H](C)Oc3ccc(cc3)[C@H](NC1=O)C(=O)N(C)C(Cc1ccccc1)C(=O)NC(C(C)O)C(=O)N2 (some centres not stated) (X2-T[d(aIle)][X3][ξNMeF][ξT][ξS]; ester 1-C; linker 3-6 via G), the Potency was “inactive”.
With C=C[C@H]1CN2CCc3c([nH]c4cccc(OC)c34)[C@@H]2C[C@@H]1/C(=C\OC)C(=O)OC the Potency was “inactive”.
With c1ccc2nc3c(cc2c1)[nH]c1ccccc13 the Potency was “inactive”.
In the case of C=C[C@]12C=CCN3CC[C@@]4(c5ccccc5NC(=O)[C@@H]4C1)[C@@H]32, the Potency was “inactive”.
For C=CC(C)(C)[C@@]12C[C@H]3C(=O)N/C(=C/c4cnc[nH]4)C(=O)N3[C@@H]1Nc1ccccc12, the Potency was “inactive”.
In the case of CC[C@]12C=CCN3CC[C@]4(C(=C(C(=O)OC)C1)Nc1ccccc14)[C@@H]32, the Potency was “inactive”.
For C[C@]12CC(O)C3[C@@H](CC[C@@H]4C[C@@H](O)CC[C@]34CO)[C@@]1(O)CC[C@@H]2C1=CC(=O)OC1 (some centres not stated), the Potency was “inactive”.
With CC[C@H]1CN2CCc3c([nH]c4cccc(OC)c34)[C@@H]2C[C@@H]1/C(=C\OC)C(=O)OC the Potency was “inactive”.
In the case of CC(C)CC1C(=O)O[C@H](C(C)C)C(=O)N(C)C(CC(C)C)C(=O)O[C@@H](C(C)C)C(=O)N(C)C(CC(C)C)C(=O)O[C@H](C(C)C)C(=O)N(C)C(CC(C)C)C(=O)O[C@@H](C(C)C)C(=O)N1C (some centres not stated), the Potency was “inactive”.
With O[C@H]1C=C[C@@]23CCN(Cc4cc5c(cc42)OCO5)[C@@H]3C1 the Potency was “inactive”.
In the case of C/C=C1/CN2CC[C@]34C(=C(C(=O)OC)[C@H]1C[C@H]23)Nc1ccccc14, the Potency was “inactive”.
With CO[C@@]12c3c(C)cc(O)c4c(=O)occ(c34)C(=O)[C@@H]1[C@]13COC(=O)c4c(O)cc(C)c(c41)C(=O)[C@H]2[C@@H]3OC(C)=O the Potency was “inactive”.
With CCCCC1CC[C@H]2CCCC(CCC)N12 (some centres not stated) the Potency was “inactive”.
For C1=C2CCCN[C@H]2C2CC1[C@H]1CCCCN1C2 (some centres not stated), the Potency was “inactive”.

— PubChem BioAssay (NCATS)
Potency is the fitted concentration of half-maximal effect.
